Assay [1] concerns the target human Vascular Endothelial Growth Factor Receptor 3 (VEGFR3), FLT4 (gene 2324) (UniProt P35916). Put plainly: NVS_ENZ_hVEGFR3: NovaScreen (NVS) Enzymatic Assay for human Vascular Endothelial Growth Factor Receptor 3 (VEGFR3) (AID 2283229). In outline: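 Cell-free recombinant VEGFR3 kinase reaction with fluorescent substrate, read 1 h after dosing by electrophoretic mobility shift separation of substrate and product. Single-concentration duplicate screen at 25 uM, then concentration-response up to 50 uM; loss of activity versus DMSO.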

The target in assay [2] is rat Catechol-O-Methyl Transferase (COMT), Comt (gene 24267) (UniProt P22734). Put plainly: NVS_ENZ_rCOMT: NovaScreen (NVS) Enzymatic Assay for rat Catechol-O-Methyl Transferase (COMT) (AID 2283235). An outline of the steps:
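Cell-free enzyme activity with protein extracted from rat dorsal striatum, measured by HPLC with absorbance detection. Compounds screened at 25 uM in duplicate; actives then run in concentration-response up to 50 uM, loss of signal versus DMSO.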

Assay [3] deals with bovine Angiotensin II Receptor Type 2 (AT2), gene 407157. Nature of the assay: NVS_GPCR_bAT2: NovaScreen (NVS) G Protein-Coupled Receptor Assay for bovine Angiotensin II Receptor Type 2 (AT2) (AID 2283240). An outline of the steps:
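Radioligand displacement on bovine cerebellar membranes, 1 hour incubation, filter-based scintillation counting; loss of signal vs DMSO. Duplicate single-point screen at 25 uM, then concentration-response to 50 uM maximum.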

In assay [4] the target is bovine Dopamine Receptor (DR), Non-selective Binding, DRD1 (gene 281125) (UniProt Q95136). Nature of the assay: NVS_GPCR_bDR_NonSelective: NovaScreen (NVS) G Protein-Coupled Receptor Assay for bovine Dopamine Receptor (DR), Non-selective Binding (AID 2283241). An outline of the steps: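 Bovine striatal membranes; radioligand displacement read by filtration and scintillation counting 1 h after dosing, loss of signal vs DMSO. Screened in duplicate at 25 uM, then concentration-response for hits.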

We go through 7 compounds from PubChem BioAssay (EPA / NIEHS).

Inconclusive results are not listed. Calls of active or inactive are those of the source. Rule for the calls: active = hit-call score of the fitted dose curve at least 0.9, where 1 is the maximum; inconclusive = response in the unintended direction; inactive = score below 0.9.

Chain of human Vascular Endothelial Growth Factor Receptor 3 (VEGFR3), FLT4 (gene 2324) (P35916 whole entry, looked up): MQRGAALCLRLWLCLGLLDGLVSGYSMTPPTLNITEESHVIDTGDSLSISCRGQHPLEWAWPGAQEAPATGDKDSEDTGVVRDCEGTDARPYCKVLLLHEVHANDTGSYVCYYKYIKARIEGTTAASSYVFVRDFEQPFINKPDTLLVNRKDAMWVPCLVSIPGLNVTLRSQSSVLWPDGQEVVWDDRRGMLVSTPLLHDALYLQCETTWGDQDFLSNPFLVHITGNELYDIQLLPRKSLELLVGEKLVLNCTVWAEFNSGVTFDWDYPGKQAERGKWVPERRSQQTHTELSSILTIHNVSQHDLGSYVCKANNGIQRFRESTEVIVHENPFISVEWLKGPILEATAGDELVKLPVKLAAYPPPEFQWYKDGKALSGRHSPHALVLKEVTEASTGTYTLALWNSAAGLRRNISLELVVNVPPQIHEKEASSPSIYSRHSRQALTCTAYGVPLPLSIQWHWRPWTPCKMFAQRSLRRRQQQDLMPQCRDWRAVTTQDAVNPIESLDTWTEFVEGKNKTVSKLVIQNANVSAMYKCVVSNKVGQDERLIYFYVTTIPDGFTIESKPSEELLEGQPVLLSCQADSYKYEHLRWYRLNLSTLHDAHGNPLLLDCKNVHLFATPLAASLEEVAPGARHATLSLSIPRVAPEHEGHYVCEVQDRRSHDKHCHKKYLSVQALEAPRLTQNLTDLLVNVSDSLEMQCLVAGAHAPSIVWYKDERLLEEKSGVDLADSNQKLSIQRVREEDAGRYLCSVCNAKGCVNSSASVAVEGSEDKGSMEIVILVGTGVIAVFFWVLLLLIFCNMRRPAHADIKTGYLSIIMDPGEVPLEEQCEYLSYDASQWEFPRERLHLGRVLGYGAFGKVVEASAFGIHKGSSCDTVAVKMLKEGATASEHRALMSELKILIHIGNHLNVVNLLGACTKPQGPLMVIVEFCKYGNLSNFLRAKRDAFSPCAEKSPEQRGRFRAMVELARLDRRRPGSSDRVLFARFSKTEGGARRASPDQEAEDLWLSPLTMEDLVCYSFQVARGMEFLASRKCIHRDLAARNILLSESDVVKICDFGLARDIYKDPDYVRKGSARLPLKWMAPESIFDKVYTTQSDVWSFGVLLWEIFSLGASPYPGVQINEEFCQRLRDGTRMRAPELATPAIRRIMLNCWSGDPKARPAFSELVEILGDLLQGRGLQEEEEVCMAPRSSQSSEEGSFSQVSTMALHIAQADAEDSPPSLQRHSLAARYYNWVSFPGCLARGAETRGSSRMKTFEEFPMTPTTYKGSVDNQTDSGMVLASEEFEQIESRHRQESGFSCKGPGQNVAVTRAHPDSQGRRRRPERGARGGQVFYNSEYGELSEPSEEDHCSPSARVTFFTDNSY
Chain of rat Catechol-O-Methyl Transferase (COMT), Comt (gene 24267) (P22734 whole entry, looked up): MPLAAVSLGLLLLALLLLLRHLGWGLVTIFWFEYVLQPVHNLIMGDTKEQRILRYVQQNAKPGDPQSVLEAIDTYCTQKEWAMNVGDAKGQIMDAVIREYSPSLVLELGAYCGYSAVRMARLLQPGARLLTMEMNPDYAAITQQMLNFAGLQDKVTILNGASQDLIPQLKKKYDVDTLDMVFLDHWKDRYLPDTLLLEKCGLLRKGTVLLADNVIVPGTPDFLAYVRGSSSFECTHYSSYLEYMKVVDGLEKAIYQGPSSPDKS
Chain of bovine Dopamine Receptor (DR), Non-selective Binding, DRD1 (gene 281125) (Q95136 whole entry, looked up): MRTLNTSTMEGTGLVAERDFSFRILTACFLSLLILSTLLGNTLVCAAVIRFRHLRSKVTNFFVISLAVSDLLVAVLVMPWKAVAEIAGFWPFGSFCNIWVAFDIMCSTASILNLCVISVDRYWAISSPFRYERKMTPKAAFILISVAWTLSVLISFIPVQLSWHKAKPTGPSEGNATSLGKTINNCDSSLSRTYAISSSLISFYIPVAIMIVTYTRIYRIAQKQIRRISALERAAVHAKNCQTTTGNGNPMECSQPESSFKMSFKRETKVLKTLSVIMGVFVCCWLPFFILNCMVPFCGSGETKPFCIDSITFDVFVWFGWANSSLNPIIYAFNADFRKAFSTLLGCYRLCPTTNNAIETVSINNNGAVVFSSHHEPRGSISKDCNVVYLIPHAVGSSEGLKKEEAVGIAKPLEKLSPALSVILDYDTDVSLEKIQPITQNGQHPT

`CC1=C(/C=C/C(C)=C/C=C/C(C)=C/CO)C(C)(C)CCC1`: the call in assay [1] and in assay [2] was inactive. For the compound `NCCO`, the call in assay [1] was inactive.

By AC50 is commonly meant the midpoint of the concentration-response curve, whichever way the signal moves. In the case of `O=c1c(O)c(-c2ccc(O)c(O)c2)oc2cc(O)cc(O)c12`, the AC50 in assay [2] is 12.4 µM (active). Regarding `COc1cc(-c2nc(NC(=O)c3cc4cc(C)cc(C)c4n3CC(=O)O)sc2CCC2CCCCC2)c(OC)cc1Cl`, the AC50 in assay [3] is 29.4 µM (active). Still for that read-out and setting: next, `CCCCC(CC)COC(=O)CC(C(=O)OCC(CC)CCCC)S(=O)(=O)O` (stereo not drawn): 19.1 µM (active). `C1CCC(SSC2CCCCC2)CC1`: the compound was classed as inactive in assay [4]. In the case of `NC(=O)Cn1c(=O)cc(CCN2CCN(c3nccc4sccc34)CC2)c2ccc(F)cc21`, in assay [4], the AC50 was 1.26 µM (active).
